Bioassay records (PubChem BioAssay)
Shown are actives, neighbours in structure and some others; about 17% of the full set was active somewhere.
HT1080 IDH1KD tx: toxicity to HT-1080 IDH1 knockdown cells (counter line) | HT-1080 IDH1 knockdown viability, ATP luminescence, 48 h | Potency, µM (top dose mostly 46.1 µM), actives largely listed as cytotoxic | actives 2% (n = 360,000) | AID 686971
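Assay cells: HT-1080 with IDH1 knockdown, 750 per well, RPMI/5% FBS. Exposure: 48 h at 37 °C following 2 h pre-incubation. Read: CellTiter-Glo luminescence; fitted concentration-response, curve class assigned.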
TDP1 cell noCPT: qHTS for Inhibitors of human tyrosyl-DNA phosphodiesterase 1 (TDP1): qHTS in cells in absence of CPT. DT40 Tdp1-/- hTDP1 cells, no CPT, ATP luminescence, 48 h. Potency, µM (series often up to 46.2 µM), most hits filed as inhibitors. actives 15% (n = 420,000). AID 686978, 2013; also: nearly all actives have a fitted effect of over 55% in size
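Stably hTDP1-transfected Tdp1-null chicken DT40 cells were treated with library compounds minus camptothecin and grown for at least 48 hr at 37 °C, after which cellular ATP was quantified by luminescence.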
TGFb inhibitor: TGF-b pathway inhibition | HepG2 CAGA-GFP TGF-b/SMAD3 reporter, GFP fluorescence, 18 h; TGF-beta stimulated, 500 pg/mL final | Potency, µM (titrated, usually from 46.1 µM), hits mostly inhibitors | actives 1.2% (n = 410,000) | AID 588855; also: nearly all actives have a fitted effect of over 65% in size
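Inhibition of TGF-beta-driven CAGA-GFP reporter expression in HEPG2 cells is measured by cellular GFP fluorescence after 18 h stimulation with 500 pg/mL recombinant TGF-beta in 1% FBS medium at 37 degrees C.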
DT40 TDP1 CPT: DT40-hTDP1 cell growth loss with CPT; actives 12% (n = 420,000); AID 686979; chicken DT40 Tdp1-/-;hTDP1 cells + 20 nM CPT, ATP luminescence, 48 h; Potency, µM (doses to about 46.2 µM), most hits filed as inhibitors; also: nearly all actives have a fitted effect of over 55% in size
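Chicken DT40 Tdp1-/- cells complemented with human TDP1, 400 cells/well, exposed to compounds plus 20 nM camptothecin for at least 48 h at 37 C; viability read as ATP content by CellTiter-Glo luminescence.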
HepG2 viability: counter-screen for TGF-b inhibitors: cytotoxicity in HepG2 cells. HepG2 CAGA-GFP viability, ATP luminescence, 18 h. Potency, µM (highest dose often 46.1 µM), usual class: cytotoxic. actives 0.76% (n = 410,000)
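CellTiter-Glo luminescence gave cytotoxicity after 18 hours at 37 degrees C. The cells were HepG2 CAGA-GFP in 1% FBS DMEM, stimulated with 500 pg/mL TGF-beta after compound addition. %Activity was normalised to no-cell wells (complete cell-killing) and DMSO (no toxicity), and curves were fitted and classified.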
HT1080-NT tox: kills 2HG-producing HT-1080-NT fibrosarcoma cells | Potency, µM (titrated, usually from 46.1 µM), usual class: cytotoxic | AID 686970 | actives 1.6% (n = 360,000) | HT-1080-NT fibrosarcoma viability, CellTiter-Glo ATP luminescence, 48 h;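 also: NT is the 2HG producing partner of a matched IDH1 knockdown line; nearly all actives have a fitted effect of over 55% in size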
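A 48-hour cytotoxicity screen used HT-1080-NT cells plated 2 hours before compound delivery. ATP-based CellTiter-Glo luminescence measured viability, normalized to DMSO and no-cell controls.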
Of the large screens only hits and unclear results are named; the others gave an inactive call. Calls follow the shape of the dose curve; as a rule, active = well fitted curve in the direction sought with a large enough effect; inconclusive = small, poorly fitted or top-dose-only effect, or another doubt; inactive = no such curve, though single readings can be large; an effect the other way counts as inactive or inconclusive.

Cc1nn(-c2ccc(N3CCCCC3)nn2)c(C)c1CCC(=O)Nc1cccc(F)c1	TDP1 cell noCPT 20.6µM, DT40 TDP1 CPT inconclusive
CC(=O)COc1ccc2c(-c3cccc([N+](=O)[O-])c3)cc(=O)oc2c1	TDP1 cell noCPT 23µM, DT40 TDP1 CPT inconclusive
NC(=O)c1ccc(NC(=O)COC(=O)CCN=C2NS(=O)(=O)c3ccccc32)cc1	none
CCOc1ccc(OCC(=O)Nc2ccc(S(=O)(=O)Nc3cc(C)nc(C)n3)cc2)cc1	none
O=C(NN=Cc1ccccc1O)C(O)(c1ccccc1)c1ccccc1	HT1080 IDH1KD tx inconclusive, TDP1 cell noCPT 8.2µM, TGFb inhibitor inconclusive, DT40 TDP1 CPT 23µM
COC(=O)[C@H](C)NC(=O)Nc1ccc(Oc2ccccc2)cc1	TDP1 cell noCPT 6.3µM, DT40 TDP1 CPT inconclusive
Cc1cc(N2CCN(C(C(=O)NC3CCCC3)c3ccc(F)cc3)CC2)c2ccccc2n1 (stereo not drawn)	HT1080 IDH1KD tx inconclusive, TDP1 cell noCPT inconclusive, DT40 TDP1 CPT 18µM, HT1080-NT tox inconclusive (no result: TGFb inhibitor, HepG2 viability)
C[C@@H](C(=O)Nc1ccc2ccccc2c1)[C@@H]1C[C@@]1(C)[C@@H](NC(=O)OCc1ccccc1)c1ccccc1	TDP1 cell noCPT 16µM, TGFb inhibitor inconclusive, DT40 TDP1 CPT inconclusive
COc1ccc2oc(C(=O)NCCN3CCOCC3)c(C)c2c1OC	none
CCOc1cccc2cc(-c3nc(-c4ccccc4C)no3)c(=O)oc12	TDP1 cell noCPT inconclusive (no result: HT1080 IDH1KD tx, HT1080-NT tox)
O=C(NC1(C(F)(F)F)C(=O)Nc2c1c(=O)[nH]c(=O)n2-c1ccccc1)c1ccccc1 (stereo not drawn)	TDP1 cell noCPT inconclusive (no result: HT1080 IDH1KD tx, HT1080-NT tox)
CNC(=O)c1[nH]cnc1C(=O)Nc1cccc(Cl)c1	TGFb inhibitor inconclusive, DT40 TDP1 CPT inconclusive
O=C1c2oc3ccc(F)cc3c(=O)c2C(c2ccc(F)cc2)N1CCCN1CCOCC1 (stereo not drawn)	none
Cc1ccc(C(=O)N2CCN(c3ccccc3Cl)CC2)cc1[N+](=O)[O-]	TDP1 cell noCPT inconclusive, DT40 TDP1 CPT 29.1µM
CCN1CCN(CCCNC(=O)c2ccc3c(Cl)c4c(nc3c2)CCCC4)CC1	HT1080 IDH1KD tx inconclusive, TDP1 cell noCPT 18µM, TGFb inhibitor inconclusive, DT40 TDP1 CPT inconclusive, HT1080-NT tox 26µM
Cc1nc2ccccn2c1C(=O)N=Nc1c(O)[nH]c2ccccc12	none
COc1cc(-c2cc(OC)c3c(C)oc(C)c3c(=O)c2)ccc1OC(=O)c1ccccc1Cl	TDP1 cell noCPT 4.6µM, TGFb inhibitor inconclusive, DT40 TDP1 CPT 5.8µM (no result: HT1080 IDH1KD tx, HT1080-NT tox)
C[C@@H]1CCCCO[C@@H](CN(C)S(=O)(=O)c2ccccc2)[C@@H](C)CN([C@H](C)CO)C(=O)c2cc(NS(=O)(=O)c3ccc(F)cc3)ccc2O1	TDP1 cell noCPT 21µM, TGFb inhibitor inconclusive, DT40 TDP1 CPT inconclusive
CCOC(=O)N1CCC(NC(=O)c2cnn(-c3cccc(F)c3)c2-n2cccc2)CC1	TDP1 cell noCPT 18.4µM, DT40 TDP1 CPT inconclusive (no result: HT1080 IDH1KD tx, HT1080-NT tox)
O=C(NNC(=O)C1CC(c2cccs2)=NO1)Nc1ccccc1 (stereo not drawn)	none
COCCCn1c(C(=O)Nc2ccc3c(c2)OCO3)cc2c(=O)n3ccccc3nc21	TDP1 cell noCPT 26µM, DT40 TDP1 CPT 18µM
Cc1c(CN2CCC(CO)(Cc3cccc(C(F)(F)F)c3)CC2)c2ccccc2n1C	HT1080 IDH1KD tx inconclusive, TDP1 cell noCPT 16µM, TGFb inhibitor inconclusive, DT40 TDP1 CPT 23µM, HepG2 viability 25µM
CC1(C)CC(=O)c2cc(C(=O)Nc3ccc(Br)cc3)c(=O)n(-c3ccc(Cl)cc3)c2C1	none (no result: HT1080 IDH1KD tx, HT1080-NT tox)
O=[N+]([O-])c1ccc(/C=N/NS(=O)(=O)c2ccc(Cl)cc2)o1	TDP1 cell noCPT 16.4µM, DT40 TDP1 CPT 9.2µM
COCCn1c(-c2ccsc2)nc2c1c(=O)[nH]c(=O)n2CC(C)C	none
COc1cc(=O)n2c(c1C(=O)NC(C)c1ccco1)CCN(Cc1cc(C)ccc1C)CC2 (stereo not drawn)	none (no result: HT1080 IDH1KD tx, TGFb inhibitor, HepG2 viability, HT1080-NT tox)
Cc1cc2nc(-c3nnnn3Cc3ccccc3)c(=O)[nH]c2cc1C	HT1080 IDH1KD tx inconclusive, TDP1 cell noCPT 16µM, DT40 TDP1 CPT inconclusive (no result: TGFb inhibitor, HepG2 viability)
